Most compounds without a hit are left out; they make up all but 5.9% or so of the library.
ABHD5 PLIN5 PPI: ABHD5-PLIN5 protein interaction inhibition; Split G. princeps luciferase complementation, luminescence, 4 h; inhibition, % at 4 µM; actives 0.78% (n = 360,000);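 active = inhibition above the mean inhibition across every tested compound plus 3 SD, cut at about 22% in these data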;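 also: 0% = DMSO only wells and the 100% control is not disclosed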
PRMT1 inh: PRMT1 (human) inhibition, primary screen; Q99873; recombinant PRMT1, activity-based probe fluorescence polarization; inhibition, % at 2.79 µM; actives 1.3% (n = 370,000); AID 652257;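 active = inhibition above about 21% made by adding two undisclosed values, limit read from the data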
LANA-H2A inh: blocks KSHV LANA binding to histone H2A/H2B; Q9QR71; cell-free LANA-H2A/H2B peptide, fluorescence polarization; inhibition, % (test concentration not listed); actives 0.6% (n = 320,000); AID 2629; in the data active = inhibition mostly above about 10%, no sharp cut-off; inactive = mostly below about 6.7%
ALR inh: human ALR oxidase inhibition via reduced H2O2; actives 3.8% (n = 290,000); P55789; inhibition, % (no concentration beside the values); purified ALR, DTT oxidation, H2O2 HRP-luminol luminescence; AID 485317;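 active = mean replicate inhibition above about 79%, with every replicate also reaching it, limit read from the data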
Rtt109 Vps75: blocks Candida albicans Rtt109/Vps75 acetyltransferase activity; Q5AAJ8; purified Rtt109/Vps75, ThioGlo CoA-SH fluorescence, 4 h; inhibition, % at 34.9 µM; actives 0.16% (n = 330,000); AID 540336;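 active = inhibition of at least 50% in every replicate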
Target sequence (Q5AAJ8 whole entry, looked up): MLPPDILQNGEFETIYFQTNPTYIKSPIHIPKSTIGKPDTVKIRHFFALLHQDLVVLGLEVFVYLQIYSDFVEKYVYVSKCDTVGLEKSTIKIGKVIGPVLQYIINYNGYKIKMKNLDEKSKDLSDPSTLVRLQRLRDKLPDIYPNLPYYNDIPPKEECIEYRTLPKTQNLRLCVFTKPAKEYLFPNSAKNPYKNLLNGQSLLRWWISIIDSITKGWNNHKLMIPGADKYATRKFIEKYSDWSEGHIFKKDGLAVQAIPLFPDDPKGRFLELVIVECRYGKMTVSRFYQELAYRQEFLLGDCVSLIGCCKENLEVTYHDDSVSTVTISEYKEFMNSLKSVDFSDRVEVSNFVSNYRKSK
rCAG RNA binder: molecules binding r(CAG) RNA repeats. r(CAG) RNA repeat, TO-PRO-1 dye displacement fluorescence. inhibition, % at 3 µM. actives 1.3% (n = 370,000);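 active = inhibition above the plate cutoff, the mean of all test compounds on that plate plus 3 SD, cut at about 35% in these data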;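 also: 0% = DMSO alone and 100% = 100 µM mitoxantrone as full dye displacement; higher means more dye released from RNA so lower well fluorescence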
* = called active by the depositor; . = no result shown; ! = not active in a repeat.

SMILES	ABHD5 PLIN5 PPI	PRMT1 inh	LANA-H2A inh	ALR inh	Rtt109 Vps75	rCAG RNA binder
CC(=O)Nc1ccc(OCC(O)CN2CCN(c3ccc(F)cc3)CC2)cc1 (stereo not given)	8.5	6.0	3.1	98.0*	12.1	-7.9
CS(=O)(=O)c1ccc(-c2sc3ccccc3c2C(=O)N2CCN(c3ccc(F)cc3)CC2)cc1	-2.1	-2.4	-2.4	-1.4	-1.6	-0.1
CC(=O)Nc1cccc(/C(C)=N/Nc2nc3ccccc3s2)c1	11.4	-0.4	-2.2	97.9*	-3.0	5.6
CCNc1nc(CSc2ccccc2)nc2sc(C)c(C)c12	-0.1	-0.6	0.3	82.8*	1.0	0.5
CN(CC(=O)Nc1ccc(F)cc1)C(=O)COC(=O)c1ccc(=O)n(Cc2ccccc2)n1	0.9	136.0*	-5.6	.	10.4	-29.0
O=C(C1CCN(S(=O)(=O)c2cnc[nH]2)CC1)N1CCN(c2ncccn2)CC1	-5.9	0.9	17.2*	1.1	-5.5	-2.1
CC(=O)Nc1ccc(NS(=O)(=O)c2ccc(CN3C(=O)c4cccnc4C3=O)cc2)cc1	-4.5	3.7	3.4	-1.8	-4.1	2.6
CCOC(=O)c1ccc(CC(=O)c2oc3cc(O)ccc3c2C)o1	4.7	3.9	6.6	90.4*	11.7	15.5
COC(=O)c1c(NC(=O)CCC(=O)O)sc2c1CCCCC2	1.1	1.2	-0.7	.	5.8	9.4
CC(C)CCc1c(O)nc(SCC(C)C)[nH]c1=O	-2.2	-6.0	1.3	88.7*	-13.2	-2.7
Cc1cc(Nc2ccccc2)n(-c2cccc(Cl)c2)n1	-1.8	3.0	-1.0	99.3*	3.0	3.5
CC1=CC(C)(C)N(C(=O)c2ccc(F)cc2)c2cc3c(cc21)OCO3	-10.6	-1.1	0.7	97.9*	7.4	-1.8
C[C@]12CC[C@@H]3c4ccc(O)cc4CC[C@H]3[C@@H]1CCC2=O	-4.4	3.1	40.2*!	.	13.8	2.2
Cc1nc(N2CCN(C(=O)C3CC3)CC2)c2c3c(sc2n1)CC(C)CC3 (stereo not given)	.	3.0	.	.	.	.
CCOC(=O)c1c(C)nc2ccccc2c1-c1ccccc1	-2.9	2.5	-4.1	-6.2	-1.4	-6.8
COCCCN1C(=O)[C@H](CC(=O)NCc2cccs2)[C@]2(C(=O)OC)CCCCC=C12	.	1.8	.	.	.	5.4
C=CCNC(=S)Nc1ccc(Br)cc1F	-1.4	2.5	12.6*	-15.4	3.3	3.0
O=C(CN1C(=O)NC2(CCCC2)C1=O)Nc1ccccc1N1CCCC1	0.4	2.0	-6.9	99.1*	-4.9	-2.0
O=C(Nc1cccc(-c2cn3ccccc3n2)c1)c1ccccc1	13.4	-0.9	-5.2	95.4*	23.3	1.7
CCCCc1ccc(Nc2nc(N3CCOCC3)nc(N3CCOCC3)n2)cc1	-8.5	-1.1	21.0*	-1.7	-7.5	-0.3
CCc1nc2ccc(C(=O)N3CCN(c4ccccc4)CC3)cc2nc1CC	-6.1	0.1	-2.8	27.2	6.3	-8.5
O=C1/C(=C\c2ccccn2)SC(=S)N1Nc1ncc(C(F)(F)F)cc1Cl	-5.4	.	-3.8	6.2	-10.6	.
COc1ccc(-n2cnc3scc(-c4ccc(OC)c(OC)c4)c3c2=O)cc1	9.2	2.6	0.5	-4.0	62.5*	-4.1
COc1ccc(S[C@]2(C(=O)N(C)C)CC(=O)N[C@@H]2c2ccc(OC)cc2)cc1	.	12.4	.	.	.	5.5
CCOC(=O)[C@]12CCCCC/C=C\1N(CCc1ccc(Cl)cc1)C(=O)[C@H]2CC(=O)NCc1ccccc1	.	-3.4	.	.	.	4.6
SMILES	ABHD5 PLIN5 PPI	PRMT1 inh	LANA-H2A inh	ALR inh	Rtt109 Vps75	rCAG RNA binder
Cc1cccc(CN2CCN(C3CN(Cc4cn(Cc5ccccc5)nn4)S(=O)(=O)C3)CC2)c1 (stereo not given)	-10.3	-8.4	.	.	.	-1.4
COC(C(=O)Nc1ccc(F)cc1F)c1ccccc1 (stereo not given)	-2.3	1.8	0.3	-1.3	-6.3	-1.6
Nc1[nH]c(C(=O)c2ccc(Br)cc2)c(-c2ccccc2)c1C(=O)NCCc1c[nH]c2ccccc12	.	-4.0	.	.	.	12.3
CC(=O)C1=C(c2ccccc2)NC(=O)NC1c1ccc(O)c(O)c1 (stereo not given)	2.8	2.5	-2.5	98.9*	0.2	3.8
O=C(Nc1ccc(C(=O)O)cc1)Nc1ccc([N+](=O)[O-])cc1	5.7	0.3	-3.2	.	-2.4	5.8
ClCC1=Nc2cccc3cccc(c23)N1	.	.	1.0	99.1*	.	.
COc1ccc(/C=N\NC(=S)SCN2C(=O)C3CCC(C)(C2=O)C3(C)C)cc1 (stereo not given)	-11.0	6.0	5.9	6.1	-7.6	5.9
Cc1cc(NC(=O)c2ccccc2)ccc1NC(=O)c1ccccc1Cl	-7.5	-0.1	-2.6	-5.4	-3.8	-1.1
